Laboratory results reported in PubChem BioAssay (EPA / NIEHS).
Values joined by “and” are separate entries in the source; they are usually repeats but may differ in a detail not shown here. Equal values may be shown once. Results filed as inconclusive are left out. More than one record can exist for a structure, and the calls need not agree. Active and inactive are the calls of the source. Rule for the calls, unless noted: active = hit-call score of the fitted dose curve at least 0.9, where 1 is the maximum; inactive = score below 0.9.

What was measured:
[1] = read-out: E-selectin (Homo sapiens) (UniProt P16581); test: BSK_SAg_Eselectin: BioMAP Diversity Plus: SAg Assay for Eselectin Biomarker Activity (AID 2283091); settings: primary human HUVEC with PBMC; actives raise or lower the signal
Summary of the method: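 Primary human endothelial cells and peripheral blood mononuclear cells were co-cultured and exposed to chemical for 24 hours. E-selectin levels were then quantified by ELISA, with bidirectional curve fitting normalised to DMSO controls.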

[2] = read-out: Monokine induced gamma interferon (MIG), CXCL9 (gene 4283); test: BSK_SAg_MIG: BioMAP Diversity Plus: SAg Assay for Monokine induced gamma interferon (MIG) Biomarker Activity (AID 2283092); settings: primary human HUVEC with PBMC; actives raise or lower the signal
Summary of the method: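 Measures CXCL9 protein by ELISA in a human vascular primary-cell co-culture (umbilical vein endothelium with PBMC) 24 h after chemical addition. Activity is scored up or down from the DMSO control.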

[3] = BSK_SAg_PBMCCytotoxicity: PBMC Cytotoxicity Assessment in the BioMAP Diversity Plus: SAg Assay (AID 2283093); settings: primary human HUVEC with PBMC;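 note: PBMC viability measured as Alamar Blue reduction fluorescence at 546/580 nm; fitted both ways against DMSO so a hit may be loss or gain of signal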;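 for AC50: PBMC superantigen activated with SEB plus TSST-1 one hour after compound addition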
Summary of the method: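 Compound added to 75,000 PBMC/well for 1 h; SEB and TSST-1 then added at 20 ng/mL final each; 90 h incubation; Alamar Blue 6 h; read 546/580 nm ex/em. Activity fitted bidirectionally relative to DMSO baseline.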

[4] = read-out: Interleukin-8 (IL8), CXCL8 (gene 3576); test: BSK_SAg_IL8: BioMAP Diversity Plus: SAg Assay for Interleukin-8 (IL8) Biomarker Activity (AID 2283094); settings: primary human HUVEC with PBMC; actives raise or lower the signal
Summary of the method: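 ELISA read-out of IL-8 in a primary human vascular co-culture (umbilical vein endothelium plus PBMC), taken 24 h after compound addition. Values derive from bidirectional fits against DMSO negative controls.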

[5] = BSK_SAg_Proliferation: Cell Proliferation Assessment in the BioMAP Diversity Plus: SAg Assay (AID 2283095); settings: primary human HUVEC with PBMC;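 note: relative cell number as total protein by SRB absorbance in sub-confluent culture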
Summary of the method: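 Cells (endothelium plus PBMC, human primary) were dosed with chemical, cultured 96 h, fixed in 10% TCA and stained with 0.1% SRB. Absorbance at 560 nm gave relative protein, fitted bidirectionally relative to DMSO.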

[6] = BSK_SAg_SRB: Viability Assessment in the BioMAP Diversity Plus: SAg Assay (AID 2283096); settings: primary human HUVEC with PBMC;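 note: cells read one day after compound addition; hits may be either gain or loss of signal compared with DMSO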
Summary of the method: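 Total protein by sulforhodamine B staining, 24 h after dosing, in HUVEC–PBMC co-culture; DMSO-referenced bidirectional fitting.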

[7] = molecular target: human CYP19A1, CYP19A1 (gene 1588) (UniProt P11511); test: NVS_ADME_hCYP19A1: NovaScreen (NVS) CYP450-related Enzyme Activity (ADME) Assay for human CYP19A1 (AID 2283098; active = hit-call score of the fitted dose curve at least 0.9, where 1 is the maximum;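 for AC50: potency for inhibitors seen as loss of fluorescent enzyme signal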)
Chain of human CYP19A1, CYP19A1 (gene 1588) (P11511 whole entry, looked up): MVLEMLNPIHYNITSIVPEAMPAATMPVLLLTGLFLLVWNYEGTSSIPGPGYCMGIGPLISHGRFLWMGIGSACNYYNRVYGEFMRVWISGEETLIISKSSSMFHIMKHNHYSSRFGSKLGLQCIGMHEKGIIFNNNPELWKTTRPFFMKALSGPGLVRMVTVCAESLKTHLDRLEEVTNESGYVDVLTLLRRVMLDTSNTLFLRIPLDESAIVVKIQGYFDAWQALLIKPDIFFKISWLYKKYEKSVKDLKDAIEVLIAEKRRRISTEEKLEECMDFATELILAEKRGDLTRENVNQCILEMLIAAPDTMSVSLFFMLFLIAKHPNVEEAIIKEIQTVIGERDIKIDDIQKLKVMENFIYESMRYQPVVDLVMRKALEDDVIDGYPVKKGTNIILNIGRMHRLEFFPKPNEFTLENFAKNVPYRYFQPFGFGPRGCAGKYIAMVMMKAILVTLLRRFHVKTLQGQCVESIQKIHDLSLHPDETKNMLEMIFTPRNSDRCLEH
Summary of the method: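 Biochem, cell-free; recombinant enzyme + specific substrate; fluorescence intensity at 0.5 h post-dose; 10 uM duplicate primary, conc. series for actives; acetonitrile = negative control/baseline; positive and negative controls on every plate.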

[8] = molecular target: human CYP1A2, CYP1A2 (gene 1544) (UniProt P05177); test: NVS_ADME_hCYP1A2: NovaScreen (NVS) CYP450-related Enzyme Activity (ADME) Assay for human CYP1A2 (AID 2283102; active = hit-call score of the fitted dose curve at least 0.9, where 1 is the maximum;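 for AC50: fluorescence from turnover of a fluorogenic substrate by recombinant insect-cell CYP1A2; potency for inhibition since loss of fluorescence marks reduced CYP1A2 activity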)
Chain of human CYP1A2, CYP1A2 (gene 1544) (P05177 whole entry, looked up): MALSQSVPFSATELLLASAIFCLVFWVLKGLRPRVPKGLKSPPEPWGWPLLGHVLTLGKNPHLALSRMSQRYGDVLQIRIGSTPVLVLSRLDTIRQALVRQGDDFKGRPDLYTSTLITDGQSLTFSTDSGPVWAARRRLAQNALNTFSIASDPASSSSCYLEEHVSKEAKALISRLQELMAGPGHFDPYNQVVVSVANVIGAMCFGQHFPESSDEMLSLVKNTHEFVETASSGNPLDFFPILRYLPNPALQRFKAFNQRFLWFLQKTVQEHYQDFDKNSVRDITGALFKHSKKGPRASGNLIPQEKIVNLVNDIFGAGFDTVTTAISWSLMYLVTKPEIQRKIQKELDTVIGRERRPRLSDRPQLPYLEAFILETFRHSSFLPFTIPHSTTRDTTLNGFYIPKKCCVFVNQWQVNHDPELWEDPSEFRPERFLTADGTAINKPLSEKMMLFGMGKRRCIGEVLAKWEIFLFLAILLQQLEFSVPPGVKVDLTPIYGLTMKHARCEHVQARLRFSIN
Summary of the method: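 Compounds were tested at 10 uM in duplicate against recombinant CYP1A2 produced in insect cells. Enzyme activity was measured by fluorescence 0.5 h after dosing, with loss of signal versus acetonitrile control. Active compounds were re-tested in concentration series.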

[9] = molecular target: Cytochrome P450 2C18 (Homo sapiens) (UniProt P33260); test: NVS_ADME_hCYP2C18: NovaScreen (NVS) CYP450-related Enzyme Activity (ADME) Assay for human CYP2C18 (AID 2283103)
Chain of Cytochrome P450 2C18 (Homo sapiens) (P33260 whole entry, looked up): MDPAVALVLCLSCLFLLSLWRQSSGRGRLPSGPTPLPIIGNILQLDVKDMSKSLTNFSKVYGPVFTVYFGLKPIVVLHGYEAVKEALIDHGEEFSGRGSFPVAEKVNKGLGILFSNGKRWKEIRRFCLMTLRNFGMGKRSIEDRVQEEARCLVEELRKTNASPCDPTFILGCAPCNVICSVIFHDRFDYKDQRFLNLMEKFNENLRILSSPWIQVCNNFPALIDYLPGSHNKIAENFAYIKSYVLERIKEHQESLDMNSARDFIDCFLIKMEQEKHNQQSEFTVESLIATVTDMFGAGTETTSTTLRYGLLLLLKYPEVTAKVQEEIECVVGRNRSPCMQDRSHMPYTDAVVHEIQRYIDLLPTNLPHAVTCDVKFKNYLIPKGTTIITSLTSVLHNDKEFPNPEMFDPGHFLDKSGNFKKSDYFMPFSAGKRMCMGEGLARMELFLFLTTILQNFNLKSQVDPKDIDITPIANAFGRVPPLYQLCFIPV
Summary of the method: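 Cell-free recombinant human CYP2C18 with fluorogenic substrate; fluorescence intensity read 0.5 h after dosing. Single-point screen at 10 uM in duplicate, then concentration-response up to 20 uM; loss of signal fitted against acetonitrile baseline.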

[10] = molecular target: human CYP2C9, CYP2C9 (gene 1559) (UniProt P11712); test: NVS_ADME_hCYP2C9: NovaScreen (NVS) CYP450-related Enzyme Activity (ADME) Assay for human CYP2C9 (AID 2283108; active = hit-call score of the fitted dose curve at least 0.9, where 1 is the maximum)
Chain of human CYP2C9, CYP2C9 (gene 1559) (P11712 whole entry, looked up): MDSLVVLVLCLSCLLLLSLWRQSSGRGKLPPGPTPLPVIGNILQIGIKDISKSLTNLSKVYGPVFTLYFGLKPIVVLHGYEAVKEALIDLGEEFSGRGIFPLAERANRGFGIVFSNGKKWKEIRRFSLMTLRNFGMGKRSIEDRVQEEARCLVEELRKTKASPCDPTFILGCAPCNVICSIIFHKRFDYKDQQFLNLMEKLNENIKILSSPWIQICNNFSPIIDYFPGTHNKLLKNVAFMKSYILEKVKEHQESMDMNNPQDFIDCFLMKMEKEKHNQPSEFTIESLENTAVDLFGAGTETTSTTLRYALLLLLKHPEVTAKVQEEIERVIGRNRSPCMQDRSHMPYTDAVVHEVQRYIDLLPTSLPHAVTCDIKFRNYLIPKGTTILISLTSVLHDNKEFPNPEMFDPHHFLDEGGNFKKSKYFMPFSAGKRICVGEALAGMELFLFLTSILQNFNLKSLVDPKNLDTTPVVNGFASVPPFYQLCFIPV
Summary of the method: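 Fluorescence readout of CYP2C9 activity (SF9-expressed human enzyme) at 0.75 h. The primary screen used 10 uM in duplicate, with concentration-response follow-up for actives; acetonitrile was the negative control.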

[11] = molecular target: Cytochrome P450 2C19 (Homo sapiens) (UniProt P33261); test: NVS_ADME_hCYP2C19: NovaScreen (NVS) CYP450-related Enzyme Activity (ADME) Assay for human CYP2C19 (AID 2283113; active = hit-call score of the fitted dose curve at least 0.9, where 1 is the maximum;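 for AC50: potency for inhibition seen as loss of fluorescent signal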)
Summary of the method: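 Chemicals first screened in duplicate at 10 uM against recombinant human enzyme produced in insect cells; confirmed actives then run as concentration series. Fluorogenic substrate turnover read by fluorescence after 1 h, normalised to acetonitrile.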

[12] = molecular target: human CYP1A1, CYP1A1 (gene 1543) (UniProt P04798); test: NVS_ADME_hCYP1A1: NovaScreen (NVS) CYP450-related Enzyme Activity (ADME) Assay for human CYP1A1 (AID 2283100; active = hit-call score of the fitted dose curve at least 0.9, where 1 is the maximum)
Chain of human CYP1A1, CYP1A1 (gene 1543) (P04798 whole entry, looked up): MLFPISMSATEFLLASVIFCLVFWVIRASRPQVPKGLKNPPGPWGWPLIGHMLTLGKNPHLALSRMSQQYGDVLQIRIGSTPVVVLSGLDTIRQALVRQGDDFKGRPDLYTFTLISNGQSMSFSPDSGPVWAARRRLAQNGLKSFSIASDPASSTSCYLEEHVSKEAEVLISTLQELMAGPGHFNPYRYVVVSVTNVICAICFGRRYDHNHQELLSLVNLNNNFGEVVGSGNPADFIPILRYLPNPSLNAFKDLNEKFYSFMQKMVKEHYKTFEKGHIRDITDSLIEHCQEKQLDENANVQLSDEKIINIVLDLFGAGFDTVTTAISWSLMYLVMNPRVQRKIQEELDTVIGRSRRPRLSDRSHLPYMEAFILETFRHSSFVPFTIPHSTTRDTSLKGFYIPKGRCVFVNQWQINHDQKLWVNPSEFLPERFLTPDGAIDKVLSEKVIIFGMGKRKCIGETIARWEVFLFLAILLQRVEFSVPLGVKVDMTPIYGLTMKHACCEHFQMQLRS
Summary of the method: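 Compounds first went through duplicate single-concentration testing at 10 uM against purified CYP1A1. Those passing a threshold such as 30% inhibition entered singleton dose-response, highest concentration 20 uM. Signal was fluorescence measured after 1 hour.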

[13] = molecular target: human CYP2C8, CYP2C8 (gene 1558) (UniProt P10632); test: NVS_ADME_hCYP2C8: NovaScreen (NVS) CYP450-related Enzyme Activity (ADME) Assay for human CYP2C8 (AID 2283104)
Chain of human CYP2C8, CYP2C8 (gene 1558) (P10632 whole entry, looked up): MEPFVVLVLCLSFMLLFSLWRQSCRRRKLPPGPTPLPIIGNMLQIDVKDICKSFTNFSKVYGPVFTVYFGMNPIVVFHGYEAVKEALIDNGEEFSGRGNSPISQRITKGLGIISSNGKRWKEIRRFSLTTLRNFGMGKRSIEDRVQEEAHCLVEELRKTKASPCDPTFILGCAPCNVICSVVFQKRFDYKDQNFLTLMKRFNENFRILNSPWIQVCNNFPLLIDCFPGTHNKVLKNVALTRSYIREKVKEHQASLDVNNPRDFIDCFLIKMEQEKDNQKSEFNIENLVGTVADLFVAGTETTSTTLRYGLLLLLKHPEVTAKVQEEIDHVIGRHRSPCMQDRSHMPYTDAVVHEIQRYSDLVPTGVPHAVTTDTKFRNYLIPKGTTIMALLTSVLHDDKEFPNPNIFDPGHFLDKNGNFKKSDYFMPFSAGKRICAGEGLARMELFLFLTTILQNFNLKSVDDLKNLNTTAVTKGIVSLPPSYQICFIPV
Summary of the method: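 Recombinant human CYP2C8 with fluorogenic substrate, 0.5 h, fluorescence intensity; signal loss fitted versus acetonitrile. Screened in duplicate at 10 uM, then actives run in concentration-response up to 20 uM.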

[14] = molecular target: Cytochrome P450 3A4 (Homo sapiens) (UniProt P08684); test: NVS_ADME_hCYP3A4: NovaScreen (NVS) CYP450-related Enzyme Activity (ADME) Assay for human CYP3A4 (AID 2283110; active = hit-call score of the fitted dose curve at least 0.9, where 1 is the maximum)
Chain of Cytochrome P450 3A4 (Homo sapiens) (P08684 whole entry, looked up): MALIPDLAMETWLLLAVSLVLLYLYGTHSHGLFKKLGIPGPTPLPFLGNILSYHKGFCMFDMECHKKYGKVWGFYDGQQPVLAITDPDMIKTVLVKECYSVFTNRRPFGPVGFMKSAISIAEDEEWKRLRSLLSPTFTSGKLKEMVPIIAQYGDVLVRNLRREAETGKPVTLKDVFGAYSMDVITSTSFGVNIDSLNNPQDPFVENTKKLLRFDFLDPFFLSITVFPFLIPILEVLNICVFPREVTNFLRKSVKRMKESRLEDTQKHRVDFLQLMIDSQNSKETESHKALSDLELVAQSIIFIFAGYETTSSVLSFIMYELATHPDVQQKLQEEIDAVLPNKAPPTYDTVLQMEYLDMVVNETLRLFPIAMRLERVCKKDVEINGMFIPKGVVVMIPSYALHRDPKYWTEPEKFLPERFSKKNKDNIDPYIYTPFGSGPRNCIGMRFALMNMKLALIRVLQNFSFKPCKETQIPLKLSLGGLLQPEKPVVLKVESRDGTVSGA
Summary of the method: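 Compounds were first screened in duplicate at 10 uM against recombinant CYP3A4 produced in insect cells, then actives were run in concentration series. Enzyme activity was measured by fluorescence after 0.33 hour, with acetonitrile as baseline.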

[15] = molecular target: human CYP4F12, CYP4F12 (gene 66002) (UniProt Q9HCS2); test: NVS_ADME_hCYP4F12: NovaScreen (NVS) CYP450-related Enzyme Activity (ADME) Assay for human CYP4F12 (AID 2283111; active = hit-call score of the fitted dose curve at least 0.9, where 1 is the maximum)
Summary of the method: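 Cell-free fluorescence assay of recombinant human CYP4F12 activity on a specific substrate, read 0.5 h after dosing. Primary screen in duplicate at 10 uM, then concentration series for actives; loss of signal fitted against acetonitrile negative control.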

[16] = molecular target: human CYP2A6, CYP2A6 (gene 1548) (UniProt P11509); test: NVS_ADME_hCYP2A6: NovaScreen (NVS) CYP450-related Enzyme Activity (ADME) Assay for human CYP2A6 (AID 2283099; active = hit-call score of the fitted dose curve at least 0.9, where 1 is the maximum)
Chain of human CYP2A6, CYP2A6 (gene 1548) (P11509 whole entry, looked up): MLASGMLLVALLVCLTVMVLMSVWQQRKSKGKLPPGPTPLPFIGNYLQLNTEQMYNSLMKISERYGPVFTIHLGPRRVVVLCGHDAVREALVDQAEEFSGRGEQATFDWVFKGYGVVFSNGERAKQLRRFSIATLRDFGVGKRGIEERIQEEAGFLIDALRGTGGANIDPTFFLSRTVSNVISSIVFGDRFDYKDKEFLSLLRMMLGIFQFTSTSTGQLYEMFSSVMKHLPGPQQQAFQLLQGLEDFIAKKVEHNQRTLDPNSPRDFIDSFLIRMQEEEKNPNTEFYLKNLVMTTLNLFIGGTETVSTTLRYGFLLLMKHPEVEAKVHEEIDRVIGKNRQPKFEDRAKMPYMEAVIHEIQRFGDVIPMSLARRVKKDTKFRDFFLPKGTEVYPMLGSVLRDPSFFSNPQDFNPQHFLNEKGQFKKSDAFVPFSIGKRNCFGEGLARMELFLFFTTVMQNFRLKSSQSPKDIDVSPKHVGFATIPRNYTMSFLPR
Summary of the method: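 Recombinant human CYP2A6 from insect cells was incubated with chemical for 0.5 h and activity read by fluorescence. Single-concentration duplicates at 10 uM preceded concentration-response testing to 20 uM, with activity referenced to acetonitrile.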

[17] = molecular target: human CYP2B6, CYP2B6 (gene 1555) (UniProt P20813); test: NVS_ADME_hCYP2B6: NovaScreen (NVS) CYP450-related Enzyme Activity (ADME) Assay for human CYP2B6 (AID 2283101; active = hit-call score of the fitted dose curve at least 0.9, where 1 is the maximum)
Summary of the method: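 Recombinant protein, specific fluorescent substrate, read at 1 h post-dosing. Primary: single 10 uM, duplicate; follow-up: concentration series. Activity = signal loss vs acetonitrile baseline, with positive and negative controls on every plate.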

[18] = molecular target: human CYP2J2, CYP2J2 (gene 1573) (UniProt P51589); test: NVS_ADME_hCYP2J2: NovaScreen (NVS) CYP450-related Enzyme Activity (ADME) Assay for human CYP2J2 (AID 2283106; active = hit-call score of the fitted dose curve at least 0.9, where 1 is the maximum)
Summary of the method: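 Cell-free assay of recombinant CYP2J2 with a fluorogenic substrate, read 1 h after dosing; loss of signal versus acetonitrile. Primary screen at 10 uM in duplicate, then concentration-response up to 20 uM for chemicals passing threshold (e.g., 30% inhibition).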

[19] = molecular target: human CYP2D6, CYP2D6 (gene 1565) (UniProt P10635); test: NVS_ADME_hCYP2D6: NovaScreen (NVS) CYP450-related Enzyme Activity (ADME) Assay for human CYP2D6 (AID 2283107; active = hit-call score of the fitted dose curve at least 0.9, where 1 is the maximum)
Summary of the method: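 Compounds were first tested in duplicate at 10 uM against recombinant enzyme produced in insect cells, with substrate turnover measured by fluorescence after 1 hour. Decreased signal, referenced to acetonitrile vehicle, was taken as reduced enzyme activity. Active chemicals went on to concentration-response testing.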

[20] = molecular target: rat CYP1A2, Cyp1a2 (gene 24297) (UniProt P04799); test: NVS_ADME_rCYP1A2: NovaScreen (NVS) CYP450-related Enzyme Activity (ADME) Assay for rat CYP1A2 (AID 2283115; active = hit-call score of the fitted dose curve at least 0.9, where 1 is the maximum)
Summary of the method: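 Cell-free recombinant rat enzyme with fluorogenic substrate, read by fluorescence intensity 1 hour after dosing. Loss of signal versus acetonitrile negative control; primary screen at 10 uM in duplicate, actives followed in concentration series.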

Measured: AC50

Chain of E-selectin (Homo sapiens) (P16581 whole entry, looked up): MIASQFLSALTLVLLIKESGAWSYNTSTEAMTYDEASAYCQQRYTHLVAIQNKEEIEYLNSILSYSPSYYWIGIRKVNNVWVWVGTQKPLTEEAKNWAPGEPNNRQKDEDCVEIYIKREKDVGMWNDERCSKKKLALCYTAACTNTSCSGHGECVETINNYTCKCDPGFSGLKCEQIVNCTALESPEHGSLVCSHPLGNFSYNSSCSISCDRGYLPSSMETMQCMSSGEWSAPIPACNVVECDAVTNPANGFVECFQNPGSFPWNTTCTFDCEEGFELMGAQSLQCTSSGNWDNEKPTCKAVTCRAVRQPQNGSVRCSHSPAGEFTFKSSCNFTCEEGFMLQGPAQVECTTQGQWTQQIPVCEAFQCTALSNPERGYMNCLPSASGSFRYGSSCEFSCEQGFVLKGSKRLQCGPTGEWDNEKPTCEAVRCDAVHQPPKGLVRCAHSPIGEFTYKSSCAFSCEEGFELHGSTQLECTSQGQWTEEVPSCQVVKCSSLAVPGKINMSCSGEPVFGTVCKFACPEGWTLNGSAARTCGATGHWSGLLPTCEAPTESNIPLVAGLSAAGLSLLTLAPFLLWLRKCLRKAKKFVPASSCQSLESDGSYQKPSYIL

CNC(=S)S
active: [1] 27.5 µM | [3] 14.7 µM | [5] 11.9 µM | [6] 23.3 µM | [11] 7.58 µM
inactive: [2] | [4] | [7] | [8] | [9] | [10]

CCCCOC(=O)c1ccccc1C(=O)OCCCC
inactive: [1] | [3] | [4] | [6] | [7] | [12] | [13]
active: [1] 20 µM | [5] 29.2 µM and 31.4 µM | [8] 7.03 µM and 7.88 µM | [11] 6.73 µM and 7.37 µM

CCCCNC(=O)n1c(NC(=O)OC)nc2ccccc21
inactive: [1] | [3] | [4]
active: [5] 6.25 µM | [6] 12.3 µM

CCON=C(CC)C1=C(O)CC(c2c(C)cc(C)cc2C)CC1=O (stereo not drawn)
inactive: [1] | [2] | [3] | [4] | [5] | [6]
active: [11] 3.37 µM

COc1ccc(C(c2ccc(OC)cc2)C(Cl)(Cl)Cl)cc1
active: [1] 14.4 µM | [2] 30.7 µM | [3] 31.5 µM | [4] 11.9 µM | [5] 12 µM | [6] 14.9 µM | [7] 3.76 µM | [9] 4.6 µM | [10] 10 µM | [11] 7 µM
inactive: [7] | [13] | [14] | [15]

CC(C)Oc1cc(-n2nc(C(C)(C)C)oc2=O)c(Cl)cc1Cl
inactive: [11]
active: [1] 30.3 µM | [2] 31.9 µM | [3] 34.4 µM | [4] 31.2 µM | [5] 31.3 µM | [6] 30.5 µM | [8] 6.42 µM

COC(=O)C=C(C)OP(=O)(OC)OC
inactive: [1] | [3] | [4] | [5] | [6]

CNC(=O)ON=CC(C)(C)SC
inactive: [1] | [2] | [3] | [4] | [5] | [6]

COc1nc(NC(C)C)nc(NC(C)C)n1
inactive: [1] | [3] | [4] | [5] | [6]

CCOP(=S)(OCC)SCn1c(=O)oc2cc(Cl)ccc21
inactive: [2] | [3] | [7] | [18] | [20]
active: [1] 29.4 µM | [4] 26.8 µM | [5] 29 µM | [6] 31.9 µM | [16] 0.683 µM | [12] 0.513 µM | [17] 1.25 µM | [8] 2 µM | [9] 1.46 µM | [19] 2.8 µM | [10] 1.8 µM | [11] 0.215 µM

CC(C)C1(C)N=C(c2nc3ccccc3cc2C(=O)O)NC1=O (stereo not drawn)
inactive: [1] | [3] | [4] | [5] | [6]

CCOc1cc(Oc2ccc(C(F)(F)F)cc2Cl)ccc1[N+](=O)[O-]
active: [1] 9.5 µM | [4] 12.5 µM | [5] 18.5 µM | [6] 13.3 µM
inactive: [3]

OC(c1ccc(Cl)cc1)(c1cncnc1)c1ccccc1Cl (stereo not drawn)
active: [1] 26.5 µM | [2] 32.9 µM | [3] 3.45 µM | [5] 11.7 µM | [6] 29.3 µM | [16] 2.37 µM | [12] 8.07 µM | [17] 5.75 µM | [9] 6.02 µM | [13] 10 µM | [18] 2.26 µM | [10] 2.35 µM | [14] 3.87 µM | [11] 0.136 µM
